HTT promoter inh: Primary qHTS for Identification of Small Molecule Inhibitors of Huntingtin Promoter Activity; 48,000 tested, 0.93% active; Potency, µM (highest dose often 57.5 µM), for inactives: top-dose activity change, negative = inhibition, hits mostly inhibitors; HEK293 HTT promoter firefly luciferase reporter, 24 h; further: potency means the concentration at half of the fitted maximal effect; nearly all actives have a fitted effect of over 50% in size
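Firefly luciferase signal from promoter-reporter HEK293 cells was scaled between vehicle (0%) and zero RLU (-100%). Compounds were tested at final concentrations of up to 57.5 uM over 24 h at 37 degrees C. PTC124 at 50 uM final served as control inhibitor.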
NTMT1 inh: Primary qHTS for Inhibitors of N-terminal methyltransferase 1 (NTMT1): MTaseGlo Assay. N-terminal Xaa-Pro-Lys N-methyltransferase 1 (Homo sapiens), Q9BV86. NTMT1 MTase-Glo SAH luminescence, purified enzyme. Potency, µM (titrated, usually from 114 µM), inactives show at the highest dose activity change, negative = inhibition, actives largely listed as inhibitors. 59,000 tested, 2.5% active. AID 1645870, 2021;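 further: potency means the concentration at half of the fitted maximal effect; plate controls were DMSO vehicle for no effect and no enzyme for full effect; nearly all actives have a fitted effect of over 65% in size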
Target sequence (Q9BV86 whole entry, looked up): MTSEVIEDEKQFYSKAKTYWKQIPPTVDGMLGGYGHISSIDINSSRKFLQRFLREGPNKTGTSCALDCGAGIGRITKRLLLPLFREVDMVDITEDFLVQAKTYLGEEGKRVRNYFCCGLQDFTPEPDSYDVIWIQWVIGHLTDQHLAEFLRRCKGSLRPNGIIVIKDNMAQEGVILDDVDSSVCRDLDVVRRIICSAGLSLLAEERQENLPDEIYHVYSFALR
OvCa metastasis: Primary qHTS assay for Inhibitors of ovarian cancer metastasis using an organotypic tumor microenvironment (TME) model; SKOV3ip1-GFP adhesion/invasion on 3D omental model, fluorescence; Potency, µM (doses to about 45.8 µM), for the others: at the top dose activity change, negative = inhibition, actives largely listed as inhibitors; 46,000 tested, 0.1% active; AID 1963576, 2024;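 further: potency means the concentration at half of the fitted maximal effect; plate controls were DMSO wells for no effect and tomatine positive control wells for full effect; nearly all actives have a fitted effect of over 65% in size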
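A 3D layer of primary human omental fibroblasts, mesothelial cells, fibronectin and collagen I, grown 48 hr, received SKOV3ip1-GFP cells in serum-free medium plus compounds at 0.36-46 umol/L. After 2 hr RT and 16 hr 37 C, fixed adherent GFP cells were counted; normalized to DMSO and tomatine.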
DRV1 agonist: qHTS for Agonists of Human Resolvin D1 Receptor DRV1. activation, % at 76.9 µM. 48,000 tested, 2.5% active. Probable G-protein coupled receptor 32 (Homo sapiens), O75388. AID 1346428, 2018. CHO-K1 GPR32 beta-arrestin PathHunter luminescence, 90 min; zero percent set by DMSO-only wells;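 active means activation of at least 60% and not above a set upper limit, about 1 call in 100 departs from these limits; inconclusive means activation of 40% to 60%, or above that upper limit; inactive means activation under 40%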; further: 0% is about no effect
Target sequence (O75388 whole entry, looked up): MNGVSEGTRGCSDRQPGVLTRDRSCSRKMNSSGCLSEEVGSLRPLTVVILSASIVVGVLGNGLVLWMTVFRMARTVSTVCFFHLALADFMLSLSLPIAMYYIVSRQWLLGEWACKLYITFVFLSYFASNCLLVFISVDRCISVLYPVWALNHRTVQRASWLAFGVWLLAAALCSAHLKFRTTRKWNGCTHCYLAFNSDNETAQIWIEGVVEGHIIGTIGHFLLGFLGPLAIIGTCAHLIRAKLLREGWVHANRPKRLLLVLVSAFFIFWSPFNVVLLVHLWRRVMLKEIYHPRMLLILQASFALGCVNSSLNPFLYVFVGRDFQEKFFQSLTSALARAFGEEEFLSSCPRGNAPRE
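PathHunter enzyme-fragment complementation, CHO-K1 GPR32 stable line; 2,500 cells/well, overnight attach; cpd 90 min 37 °C 5% CO2; detection reagent 1 h RT; chemiluminescence. DMSO = EC0.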
HTT-AS promoter: Primary qHTS for Identification of Small Molecule Activators of Huntingtin-Antisense Promoter Activity; Potency, µM (top dose mostly 57.5 µM), for inactives: at the top dose activity change, positive = activation, actives largely listed as activators; 48,000 tested, 0.24% active; AID 1508624, 2021; HEK293 HTT-AS promoter firefly luciferase reporter, 24 h; response scale: percent change from vehicle, -100% = no light; further: potency means the concentration at half of the fitted maximal effect; nearly all actives have a fitted effect of over 55% in size
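Luminescence was read after Dual-Glo reagent and a 10 min room-temperature incubation. Values were normalized to vehicle (0% activity) and zero RLU (-100% activity). Reporter HEK293 cells had been exposed to compounds (up to 57.5 uM final) for 24 h.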
The depositor's hits bear a star; i = inactive; ? = inconclusive; / = not tested or not shown; ! = not confirmed by another sample; [ ] = remark or other dose. Sampled rows, rich in hits. Any-hit rate of the full collection: about 4.5%. Unless noted, the call rests on the fitted dose curve; in most records, active means well fitted curve in the direction sought with a large enough effect; inconclusive means small, poorly fitted or top-dose-only effect, or another doubt; inactive means no such curve, though single readings can be large; an effect the other way counts as inactive or inconclusive.

SMILES	HTT promoter inh	NTMT1 inh	OvCa metastasis	DRV1 agonist	HTT-AS promoter
Cc1cc(-c2ccc(C)c(S(=O)(=O)Nc3ccc(C)c(N(C)C)c3)c2)on1	?	-1%	-3%	-21	-34%
Cc1cccc(N2CCN(S(=O)(=O)c3cc(C(=O)Nc4ccc(Oc5ccccc5)cc4)ccc3F)CC2)c1C	?	-1%	i	-1	-30%
CCN(c1ccccc1)S(=O)(=O)c1cc(-c2onc(C)c2C)ccc1OC	-26%	-14%	-9%	-25	-29%
CCNC(=O)C1OC(n2cnc3c(N)nc(NCCc4ccc(CCC(=O)O)cc4)nc32)C(O)C1O (stereo not given)	/	1%[57.5 µM]	/	/	/
O=C(O)c1cccnc1Nc1cccc(C(F)(F)F)c1	-5%	?	17%	100*!	-15%
CCC(=O)Nc1cc(-c2nc3cc(C)cc(C)c3o2)ccc1C	47%	3%	-32%	-21	?
C=C(c1ccc(C(=O)O)cc1)c1cc2c(cc1C)C(C)(C)CCC2(C)C	-3%	112µM*!	-4%	-9	-10%
CCOc1ccc(CNCc2c(C(=O)O)n(Cc3ccc(OC)cc3)c3ccccc23)cc1	?	11%	i	5	-40%
C=CC(=O)N[C@H]1CN(c2nc(Nc3cn(C)nc3OC)c3ncn(C)c3n2)C[C@@H]1F	/	0%	/	/	/
CCOC(=O)c1sc2ncn(CC(=O)Nc3ccc(OCC)cc3)c(=O)c2c1C	-5%	8%	i	-5	-3%
Cc1cc(O)c(-c2ccnc3cc(-c4ccccc4)nn23)cc1Cl	-4%	?	6%	90*	-15%
COc1ccccc1NC(=O)COC(=O)CC(C)(C)CC1=NS(=O)(=O)c2ccccc2N1	?	-3%	8%	?	-34%
COc1ccc(CNC(=O)c2cnn(-c3ccc(F)cc3)c2-n2cccc2)cc1	-31%	-2%	45%	-11	-10%
Cc1ccc(-c2nc(-c3cccs3)c(-c3cccs3)[nH]2)cc1	?	?	-4%	-12	-30%
Cc1ccc(CNS(=O)(=O)c2cc(C(=O)Nc3ccc(C(C)C)cc3)ccc2F)cc1	?	-3%	-19%	9	-20%
CCOC(=O)C1CCCN(C(=O)c2cc3c(Cl)nc4ccccc4c3s2)C1 (stereo not given)	5µM*	-1%	4%	21	-84%
Cc1ccccc1CNC(=O)c1ccc2c(c1)c(C)c(C)n2C	2%	1%	i	-23	1%
Cc1cccc(-c2nc(CCNC(=O)Cc3ccc(F)cc3)cs2)c1	-21%	10%	0%	-16	-31%
CCc1ccccc1NC(=O)Cn1c(=O)nc(-c2ccccc2)c2ccccc21	-3%	2%	4%	-4	-10%
CCC(=O)NC(c1cccs1)c1cc([N+](=O)[O-])c2cccnc2c1OC (stereo not given)	/	50µM*!	/	/	/
NNCCc1ccccc1	-7%	?	7%	?	4µM*!
O=C(NCC1CCN(Cc2cccc(Cl)c2)CC1)Nc1ccc(F)c(Cl)c1	?	-13%	20µM*	11	-26%
c1cncc(CNc2ncnc3ccc(-c4ccco4)cc23)c1	/	-2%	/	/	/
CC1CCN(c2ccc(NC(=O)c3cccc(Cl)c3)cc2C(=O)O)CC1	-9%	45µM*	-4%	2	6%
Cc1cccc(N2CCN(Cc3nnc(-c4ccccc4C)o3)CC2C)c1 (stereo not given)	-28%	3%	0%	-16	1%
SMILES	HTT promoter inh	NTMT1 inh	OvCa metastasis	DRV1 agonist	HTT-AS promoter
COc1ccc(-c2nc3ccccc3o2)cc1NC(=O)COc1ccc(C)c(C)c1	23%	-19%	i	3	?
O=C(O)c1nc(=O)[nH]c(=O)[nH]1	-11%[25.2 µM]	-6%[29.8 µM]	-7%[23.2 µM]	/	-19%[25.1 µM]
Cc1ccccc1N1CC(c2nc3ccccc3n2Cc2ccc(Br)cc2)CC1=O (stereo not given)	?	-1%	-3%	92*	-53%
Cc1ccc(OCC(=O)Nc2ccc3c(c2)sc(=O)n3C)cc1	-6%	4%	0%	73*	-16%
O=C(Nc1nnc(S(=O)(=O)N2CCCc3ccccc32)s1)c1cccc(Cl)c1	?	16%	-7%	74*	-91%
Cc1ccc(-c2c(C)n3c4c(=O)n(C)c(=O)n(C)c4nc3n2CCCO)cc1	10µM*	?	10%	60*	-62%
COc1cc(C(=O)NC2CCN(C)CC2)ccc1Nc1ncc2c(n1)N(C1CCCC1)CCC(=O)N2C(C)C	-14%	22µM*	?	/	-24%
Cc1oc(-c2ccc(C(=O)Nc3cccc(C(F)(F)F)c3)cc2)nc1CSc1ccccc1	1.8µM*	13%	-6%	-16	-89%
CCS(=O)(=O)c1cccc(C(=O)Nc2ccc(-c3nc4ccccc4s3)c(O)c2)c1	?	?	i	61*	-2%
COc1ccccc1C(=O)CC1(O)C(=O)N(CC(N)=O)c2ccccc21 (stereo not given)	4%	3%	1%	0	-4%
Cc1ccc2nc(-c3c[nH]c4ccccc34)c(Nc3ccccc3C)n2c1	11%	-8%	4%	-9	4%
COc1ccc(NC(=O)CN2C(=O)CSc3ccc(S(=O)(=O)N(C)C)cc32)cc1OC	-7%	-3%	16%	-6	6%
COc1ccc(NC(=O)C2CCN(S(=O)(=O)c3c(C)noc3/C=C/c3ccc(C)cc3)CC2)cc1Cl	0%	5%	-9%	16	-7%
COc1ccc(-c2nc3c(c(SCc4ccc(Br)cc4)n2)Cc2c(CO)cnc(C)c2O3)cc1	-10%	2%	15%	27	-14%
CC(C)Cc1ccc(S(=O)(=O)N2CCC(c3ccncc3)CC2)cc1	16µM*	?	?	10	-80%
O=C(CCNS(=O)(=O)c1ccc2c(c1)CCN2C(=O)C1CC1)N1CCN(c2ccccc2F)CC1	-43%	17%	-2%	71*	?
CC(C)c1ccc(Nc2c(-c3ccccn3)nc3ccccn23)cc1	25µM*	13%	?	-84	-67%
CC1Cc2cc(S(=O)(=O)NCc3ccccc3Cl)ccc2N1C(=O)C1CCC1 (stereo not given)	28µM*	11%	-22%	20	-80%
Nc1ncnc2c1ncn2[C@@H]1O[C@H](CN[S+](=O)([O-])NC(=O)c2cccc(-c3noc(-c4ccccc4F)n3)c2)[C@@H](O)[C@H]1O	/	0.89µM*	/	/	/
